Shiga inhibitor: blocks Shiga toxin action in Vero cells; Vero cells, Shiga toxin protein synthesis inhibition reporter; 290,000 tested, 9.2% active; inhibition, % at 38.7 µM; in the data active means inhibition mostly above about 28%, no sharp cut-off; inactive means mostly below about 43%
MARV entry inh: Marburg virus entry inhibition. 300,000 tested, 1.8% active. Marburg virus pseudotyped entry inhibition, cell reporter. Potency, µM (highest dose often 37.8 µM), hits mostly inhibitors; calls by dose curve; tested in HEK293 cells
Lassa entry inh: Lassa virus entry inhibition; Potency, µM (titrated, usually from 37.9 µM), actives largely listed as inhibitors; Lassa virus pseudotype entry inhibition, cell reporter; 300,000 tested, 1.2% active; calls by dose curve; tested in HEK293 cells; further: nearly all actives have a fitted effect of over 50% in size
CHX counter-1: counter-screen hit for Shiga toxin inhibitors, cycloheximide | cell reporter, cycloheximide protein synthesis inhibition counterscreen | max response, % | 300,000 tested, 12% active; in the data active means max response mostly above about 13%, no sharp cut-off; inactive means mostly below about 14%; further: read at 38.3 µM for the half of the compounds with a filed dose
HCV inhibitor: blocks hepatitis C virus; Huh7.5.1 HCVcc-Cre infection, luciferase reporter, 44 h; Potency, µM (titrated, usually from 41.8 µM), most hits filed as inhibitors; 340,000 tested, 3.4% active; AID 651820; active means well fitted inhibition curve with a large enough effect; inconclusive means small, poorly fitted or top-dose-only effect, or another doubt; inactive means no such curve, though single readings can be large or run the other way
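Cells (1,000/well) were plated 4 h before compound, then infected with HCVcc-Cre virus (~0.5 moi). After 44 h further culture, infection was read as luciferase luminescence following a 15 min substrate incubation at room temperature.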
FMDV antiviral: antivirals against foot and mouth disease virus | AID 1159524 | FMDV antiviral cell-based qHTS | 410,000 tested, 1.2% active | Potency, µM (titrated, usually from 57.9 µM), most hits filed as inhibitors; calls by dose curve; tested in HEK293T cells; further: read-out not given here; nearly all actives have a fitted effect of over 45% in size
CHX counter-2: affects protein synthesis reporter in cycloheximide counter-screen. Potency, µM (top dose mostly 38.3 µM), usual class: activators. Cycloheximide counterscreen, protein synthesis reporter, Shiga toxin assay. 510 tested, 3% active. shares compounds with Shiga inhibitor; calls by dose curve
Hits are given with their value; ! = repeats disagree; [ ] = remark or other dose. The list is not random: actives were taken first. Their share in the collection is about 13%.

CSc1ccc(/C=C/C(=O)N2CCN(c3ccccn3)CC2)cc1 was read as Shiga inhibitor 32, CHX counter-1 inactive, HCV inhibitor inactive, FMDV antiviral inactive and CHX counter-2 inactive.
For Fc1ccc(Cn2c(SCc3ccc(F)c(C(F)(F)F)c3)nnc2C(F)(F)F)cc1 the results were Shiga inhibitor inactive, MARV entry inh inconclusive, Lassa entry inh inconclusive, CHX counter-1 inactive, HCV inhibitor inactive and FMDV antiviral inconclusive.
Screening O=C(NNC(=O)C1CC1c1ccccc1)Nc1ccccc1 (configuration not stated) returned Shiga inhibitor inactive, MARV entry inh inactive, Lassa entry inh inactive, CHX counter-1 inactive, HCV inhibitor inactive and FMDV antiviral inactive.
`CCCC[C@@H]1C[C@H]1[C@@H](NC(=O)c1ccco1)c1ccc(Cl)cc1` gave Shiga inhibitor 84, MARV entry inh inactive, Lassa entry inh inactive, CHX counter-1 inactive, HCV inhibitor inactive, FMDV antiviral inconclusive and CHX counter-2 inactive.
For COc1ccc(OCc2cccc(C(=O)O)c2)cc1 the results were Shiga inhibitor 52, MARV entry inh inconclusive, Lassa entry inh inconclusive, CHX counter-1 inactive, HCV inhibitor inactive, FMDV antiviral 1µM and CHX counter-2 0.032µM.
O=C(Cc1cccs1)N/N=C/c1ccccc1 was read as Shiga inhibitor inactive, MARV entry inh inactive, Lassa entry inh inconclusive, CHX counter-1 inactive, HCV inhibitor inactive and FMDV antiviral inactive.
Screening Cc1csc(SCC(=O)Nc2ncc(Cl)c(C)c2Cl)n1 returned Shiga inhibitor 21, MARV entry inh inactive, Lassa entry inh inactive, CHX counter-1 inactive, HCV inhibitor inactive, FMDV antiviral inactive and CHX counter-2 inactive.
COc1ccc(C(=O)Nc2cccc(C(=O)N3CCN(C)CC3)c2)cc1 was read as Shiga inhibitor 37, MARV entry inh inactive, Lassa entry inh inactive, CHX counter-1 inactive, HCV inhibitor inactive, FMDV antiviral inactive and CHX counter-2 inactive.
O=C(O)c1ccccc1C(=O)Nc1ccc(-n2nccc2C(F)(F)F)cc1 was read as Shiga inhibitor 31, CHX counter-1 inactive, HCV inhibitor inactive, FMDV antiviral inactive and CHX counter-2 inactive.
For Cc1ccc(C(C(=O)NCc2ccco2)N(C(=O)Cn2nnc3ccccc32)c2ccccc2)o1 (configuration not stated) the results were Shiga inhibitor 64, MARV entry inh inactive, Lassa entry inh inconclusive, CHX counter-1 inactive, HCV inhibitor inactive, FMDV antiviral inactive and CHX counter-2 inactive.
`CC1CN(C(=S)SCCN2Cc3ccccc3C2=O)CC(C)O1` (configuration not stated) gave Shiga inhibitor inactive, MARV entry inh inconclusive, Lassa entry inh inactive, CHX counter-1 inactive, HCV inhibitor inactive and FMDV antiviral inactive.
For O=C(Nc1ccc(-c2nnc(-c3ccco3)o2)cc1)C(c1ccccc1)c1ccccc1 the results were Shiga inhibitor inactive, MARV entry inh inactive, Lassa entry inh inactive, CHX counter-1 inactive, HCV inhibitor inactive and FMDV antiviral inactive.
Screening COc1ccc(S(=O)(=O)N(Cc2ccccc2)Cc2nc3ccccc3c(=O)[nH]2)cc1 returned Shiga inhibitor inactive, MARV entry inh inactive, Lassa entry inh inconclusive, CHX counter-1 inactive, HCV inhibitor inconclusive and FMDV antiviral inactive.
`COc1ccc(OC)c(C2c3c(oc4ccc(C)cc4c3=O)C(=O)N2CCCN(C)C)c1` (configuration not stated) gave Lassa entry inh inactive and FMDV antiviral inactive.
For COC(=O)NC1CSCC1OC(=O)CCN1C(=O)c2ccccc2C1=O (configuration not stated) the results were Shiga inhibitor inactive, MARV entry inh inactive, Lassa entry inh inactive, CHX counter-1 inactive, HCV inhibitor inconclusive and FMDV antiviral inactive.
For Cc1cccc(NC(=O)CCN2C(=O)c3ccccc3S2(=O)=O)c1C the results were Shiga inhibitor 17, CHX counter-1 inactive, HCV inhibitor inactive, FMDV antiviral inactive and CHX counter-2 inactive.
Screening Cc1cc(C(=O)COC(=O)c2cccn2C)c(C)n1Cc1ccco1 returned Shiga inhibitor 50, CHX counter-1 inactive, HCV inhibitor inconclusive, FMDV antiviral inconclusive and CHX counter-2 0.71µM.
`COc1cccc(NC(=O)Cn2c(=O)n(CCC(=O)NCc3ccco3)c(=O)c3ccccc32)c1` gave Shiga inhibitor inactive, CHX counter-1 inactive, HCV inhibitor inactive and FMDV antiviral inactive.
COc1cccc2c1OC[C@@H](CO)[C@H]2N(C)C(=O)Nc1ccc(Cl)cc1 was read as Shiga inhibitor inactive, MARV entry inh inactive, Lassa entry inh inactive, CHX counter-1 inactive, HCV inhibitor inconclusive and FMDV antiviral inconclusive.
For Cc1ccccc1N1CCN(C(=O)c2ccccc2NC(=O)c2ccccc2C(=O)O)CC1 the results were Shiga inhibitor inactive, MARV entry inh inactive, Lassa entry inh inactive, CHX counter-1 inactive, HCV inhibitor inactive and FMDV antiviral inactive.
For COc1ccc(C(=O)Nc2cccc3nc(C)ccc23)cc1OC the results were Shiga inhibitor 24, MARV entry inh inactive, Lassa entry inh inactive, CHX counter-1 inactive, HCV inhibitor inactive, FMDV antiviral inactive and CHX counter-2 inactive.
For COc1ccccc1Nc1cc(C(=O)N2CCc3ccccc3C2)c2ccccc2n1 the results were Shiga inhibitor 30, CHX counter-1 inactive and CHX counter-2 inactive.
For O=C(Cn1cncn1)N1CCOc2ccc(CN3CCN(c4ccccc4)CC3)cc2C1 the results were FMDV antiviral inactive.
`COc1ccc(-c2nc3ccccc3c(C(=O)Nc3ccc(S(=O)(=O)Nc4cc(C)on4)cc3)c2C)cc1` gave Shiga inhibitor inactive, MARV entry inh inactive, Lassa entry inh inactive, CHX counter-1 inactive, HCV inhibitor inactive and FMDV antiviral inactive.
Screening Cc1ccc(NC(=O)c2snc3c(=O)[nH]cnc23)cc1C returned Shiga inhibitor inactive, MARV entry inh inactive and CHX counter-1 inactive.
`O=C(/C=C/c1ccc(S(=O)(=O)NCc2ccco2)cc1)N1CCN(c2ccccc2)CC1` gave Shiga inhibitor 66, MARV entry inh inconclusive, Lassa entry inh inactive, CHX counter-1 inactive, HCV inhibitor inconclusive, FMDV antiviral inconclusive and CHX counter-2 inactive.
For Cn1c(CN2CCCCC2)nc2cc(NC(=O)c3ccc(Cl)cc3)ccc21 the results were Shiga inhibitor 27, MARV entry inh 21µM, Lassa entry inh inactive, CHX counter-1 inactive, HCV inhibitor 4µM, FMDV antiviral 18µM! and CHX counter-2 inactive.
`CCCNC(=O)c1ccc2snnc2c1` gave Shiga inhibitor 29, MARV entry inh inactive, Lassa entry inh inactive, CHX counter-1 inactive, HCV inhibitor inactive, FMDV antiviral inactive and CHX counter-2 inactive.
CC(C)(C)C(=O)Cn1ncc(N2CCOCC2)c(Br)c1=O was read as Shiga inhibitor 26, MARV entry inh inactive, Lassa entry inh inactive, CHX counter-1 inactive, HCV inhibitor inactive, FMDV antiviral inactive and CHX counter-2 inactive.
For Cc1cccc(C(=O)Oc2ccc(/C=N/NC(=O)Cc3ccc([N+](=O)[O-])cc3)cc2)c1 the results were Shiga inhibitor inactive, MARV entry inh inactive, Lassa entry inh inconclusive, CHX counter-1 inactive, HCV inhibitor inactive and FMDV antiviral inactive.
For CCOc1ccc(NC(=O)Cn2nc(-c3ccncc3)ccc2=O)cc1 the results were Lassa entry inh inactive and FMDV antiviral inactive.

Screening data from PubChem.
